Most compounds without a hit are left out; they make up all but 6.5% or so of the library.
TGFb SMAD3 inh = TGF-b pathway inhibition | HepG2 CAGA-GFP TGF-b/SMAD3 reporter, GFP fluorescence, 18 h; TGF-beta stimulated, 500 pg/mL final | Potency, µM (series often up to 46.1 µM), usual class: inhibitors | actives 1.2% (n = 410,000) | AID 588855; note: nearly all actives have a fitted effect of over 65% in size
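Smad-responsive CAGA-GFP expression was quantified in HEPG2 cells exposed to compounds and 500 pg/mL final TGF-beta for 18 h at 37 degrees C; unstimulated wells defined full inhibition.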
HepG2 tox = HepG2 cytotoxicity, counter-screen for TGF-b inhibitors; HepG2 CAGA-GFP viability, ATP luminescence, 18 h; Potency, µM (titrated, usually from 46.1 µM), actives largely listed as cytotoxic; actives 0.76% (n = 410,000)
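HepG2 CAGA-GFP cells (1000/well, DMEM with 1% FBS) received compound, then TGF-beta at 500 pg/mL final, and were incubated 18 hours at 37 degrees C. Viability was read by CellTiter-Glo luminescence. Media-only wells were set as complete cell-killing and DMSO as no toxicity.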
IL-1B inflam inh = inflammasome signaling inhibition, IL-1 beta readout | actives 4.7% (n = 360,000) | THP-1 LPS/ATP IL-1B secretion, AlphaLISA, 16 h; stronger effect = lower value | activity change, % at 57.5 µM | AID 743279; in the data active = activity change below about -50%; inconclusive = mostly about -30% to -49%
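THP-1 cells pretreated 1 hr with compounds (up to 57.5 uM final), then stimulated with LPS (250 ng/mL final) plus ATP (1.25 mM final); secreted IL-1B measured by AlphaLISA after 16 hr, decreased signal indicating inhibition.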
Giardia killer = kills Giardia lamblia; Giardia lamblia trophozoite viability; AID 540267; activity change, % at 7.66 µM, hits read low; actives 0.15% (n = 340,000); in the data active = activity change below about -80%; inconclusive = between about -30% and that limit;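 note: parasites exposed to compound for two days anaerobically before the ATP read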
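Trophozoites 100 cells/well + cpd; 48 hrs, 37 deg C, anaerobic. ATPLite 1-Step added, 15-30 min RT, luminescence read (ATP-based viability).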
HT1080 IDH1KD tx = toxicity to HT-1080 IDH1 knockdown cells (counter line); HT-1080 IDH1 knockdown viability, ATP luminescence, 48 h; Potency, µM (top dose mostly 46.1 µM), most hits filed as cytotoxic; actives 2% (n = 360,000); AID 686971
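Cytotoxicity counter-line: IDH1KD HT-1080, 48 h, CellTiter-Glo. Curves classed by r2, magnitude and activity.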
HT1080NT lethal = kills 2HG-producing HT-1080-NT fibrosarcoma cells | HT-1080-NT fibrosarcoma viability, CellTiter-Glo ATP luminescence, 48 h | Potency, µM (top dose mostly 46.1 µM), hits mostly cytotoxic | actives 1.6% (n = 360,000) | AID 686970;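 note: NT is the 2HG producing partner of a matched IDH1 knockdown line; nearly all actives have a fitted effect of over 55% in size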
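HT-1080-NT fibrosarcoma cells (2HG-overproducing), 750 cells/well in RPMI with 5% FBS, dosed after 2 h and incubated 48 h at 37C. CellTiter-Glo luminescence normalized to DMSO and no-cell wells; concentration-response curves fitted and classed.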
Large screens that a line does not name were inactive; ! = not confirmed by another sample. Unless noted, calls come from the whole dose curve; as a rule, active = well fitted curve in the direction sought with a large enough effect; inconclusive = small, poorly fitted or top-dose-only effect, or another doubt; inactive = no such curve, though single readings can be large; an effect the other way counts as inactive or inconclusive.

CCc1ccc(C2N=C(N)Nc3nc4ccccc4n32)cc1 (stereo unspecified)	none (no result: IL-1B inflam inh, Giardia killer, HT1080 IDH1KD tx, HT1080NT lethal)
CC(=O)N1CCC[C@H]1C(=O)O	none
Cc1cc(Br)ccc1NC(=O)CN(C)C(=O)C1CCN(c2ncnc3sc(C)c(C)c23)CC1	TGFb SMAD3 inh inconclusive, IL-1B inflam inh -56, HT1080 IDH1KD tx inconclusive, HT1080NT lethal inconclusive
O=C(NCc1ccccc1)C1Cc2c(-c3ccc4c(c3)OCO4)ccnc2O1 (stereo unspecified)	HT1080 IDH1KD tx 0.411µM, HT1080NT lethal inconclusive (no result: Giardia killer)
COc1ccc(OC)c(NC(=O)c2ccc(CSc3nnc(C)s3)cc2)c1	IL-1B inflam inh -59.8
CCCCN(CC)CCCNC(=S)Nc1ccc2nc(N3CCN(C)CC3)cc(C)c2c1	IL-1B inflam inh -54.0, HT1080 IDH1KD tx inconclusive, HT1080NT lethal 18.4µM
COc1ccc(C(=O)N2CCCC(O)C2)cc1OC1CCN(C(C)C)CC1 (stereo unspecified)	none
Cn1c(=O)cc(OCC(=O)NCCc2ccc(Cl)cc2)c2ccccc21	none
COc1cc(NC(C)=O)ccc1-c1cc2ccccc2oc1=O	TGFb SMAD3 inh inconclusive, HT1080 IDH1KD tx inconclusive
COc1ccc(S(=O)(=O)NN(C)C)cc1N(C)S(=O)(=O)c1ccc(Cl)cc1	none
CCOC(=O)/C(=N/Nc1ccccc1)Sc1nnc(CCc2ccccc2)n1-c1ccccc1	IL-1B inflam inh -73
CC(=O)c1c(OCC(=O)O)ccc2c(C)cc(=O)oc12	none
C[C@@]12CC(=O)NC1N(C(=O)c1ccccc1)C(c1ccccc1OC(=O)c1ccccc1)C2 (stereo partly specified)	none
CCOC(=O)c1ccc(NC(=O)CN(C)S(=O)(=O)c2ccc(Br)s2)cc1	IL-1B inflam inh -71.7
CN(CCCNC(=O)CSc1cc(=O)n(C)c2cc(Cl)ccc12)Cc1ccccc1	TGFb SMAD3 inh inconclusive, IL-1B inflam inh inconclusive, HT1080 IDH1KD tx 21µM, HT1080NT lethal inconclusive
Cc1cc(C)c(OCCNCc2ccccc2)c(C)c1	IL-1B inflam inh -54
Cc1ccc(/C(=N\O)c2oc3c(C)c4oc(=O)cc(C)c4cc3c2C)cc1	TGFb SMAD3 inh inconclusive, HT1080 IDH1KD tx 23µM, HT1080NT lethal inconclusive
Cc1cc2c(cc3c(=O)n(CC(=O)NCc4ccccc4Br)ncn32)s1	none (no result: IL-1B inflam inh, Giardia killer, HT1080 IDH1KD tx, HT1080NT lethal)
CN(CC(=O)NCCc1ccc(F)cc1)Cc1ccc(Br)cc1	IL-1B inflam inh -59
CCOC(CN=c1nc(N(C)C)ss1)OCC	TGFb SMAD3 inh inconclusive, IL-1B inflam inh -101, Giardia killer inconclusive, HT1080 IDH1KD tx inconclusive
C1=CC2c3ccccc3NC(c3ccncc3)C2C1 (stereo unspecified)	IL-1B inflam inh -107.0
COc1ccc(COCC(O)CN(Cc2ccco2)Cc2ccccc2O)cc1 (stereo unspecified)	none
COc1ccc(CN2CCN(C(=O)c3ccc(S(=O)(=O)N4CCCCCC4)cc3)CC2)cc1	IL-1B inflam inh inconclusive, HT1080NT lethal 16µM
COc1ccccc1-c1nnc(Nc2nc3c(OC)cccc3s2)o1	TGFb SMAD3 inh inconclusive, HT1080 IDH1KD tx 0.46µM, HT1080NT lethal 0.92µM
CN(C)CCNC(=O)/C(=C/c1ccc(-c2ccc(Cl)cc2Cl)o1)NC(=O)c1ccccc1	TGFb SMAD3 inh inconclusive, IL-1B inflam inh -67.2, HT1080 IDH1KD tx 20.6µM, HT1080NT lethal inconclusive
O=C1[C@H]2[C@H](C=CC[C@H]2C(=O)N2CCN(c3ccccc3)CC2)CCN1Cc1ccc(Cl)c(Cl)c1	TGFb SMAD3 inh 10µM!, IL-1B inflam inh -51.2
COc1ccc(-n2nc3c(N4CCCC(C(=O)NCc5ccccc5C)C4)nnc(C)c3c2C)cc1 (stereo unspecified)	TGFb SMAD3 inh 5µM (no result: IL-1B inflam inh, Giardia killer, HT1080 IDH1KD tx, HT1080NT lethal)
CS(=O)(=O)NC1c2cccc3cccc(c23)C1Sc1nncn1/N=C/c1ccco1 (stereo unspecified)	IL-1B inflam inh -60
C=C1C(=O)C23CCC4C(C)(C(=O)OC)CCCC4(C)C2CCC1(O)C3 (stereo unspecified)	TGFb SMAD3 inh 3.2µM, HepG2 tox 2.8µM, IL-1B inflam inh -103, HT1080 IDH1KD tx 2.3µM, HT1080NT lethal 9.2µM
CC(C(=O)Nc1ccc([N+](=O)[O-])cc1)N1CCN(C/C=C/c2ccccc2)CC1 (stereo unspecified)	IL-1B inflam inh -77
CC(=O)c1cc2c(cc1NS(=O)(=O)c1ccccc1)OCO2	HT1080NT lethal inconclusive
c1cc(SC2CCCCC2)cc(-c2nc3cnccn3c2NC2CCCCC2)c1	HepG2 tox 16µM, IL-1B inflam inh -66, HT1080 IDH1KD tx inconclusive, HT1080NT lethal inconclusive
CCC(c1nnnn1Cc1ccccc1)N(Cc1ccco1)Cc1cc2cc(OC)ccc2[nH]c1=O (stereo unspecified)	IL-1B inflam inh -54, HT1080 IDH1KD tx inconclusive, HT1080NT lethal inconclusive
Cn1c(Cc2ccccc2)n[nH]c1=S	none
C/C(=N\NC(N)=S)c1ccc(-n2ccnc2)cc1	none
CC(=O)Sc1nc(-c2ccccc2)[nH]c1S(=O)(=O)c1ccc(C)cc1	none
COc1cc(CNC(=O)Nc2nc(C(N)Cc3ccc(C(F)(F)F)cc3)cs2)cc(OC)c1OC (stereo unspecified)	TGFb SMAD3 inh inconclusive, IL-1B inflam inh -59, HT1080 IDH1KD tx inconclusive, HT1080NT lethal inconclusive (no result: Giardia killer)
CCCc1cc(C(=O)Nc2ccc(C)cc2)no1	none
COc1ccc(OCC(=O)NCC(c2ccc(OC)cc2)N2CCOCC2)cc1 (stereo unspecified)	none (no result: IL-1B inflam inh, Giardia killer, HT1080 IDH1KD tx, HT1080NT lethal)
COc1ccc(CCNC(=O)c2ccccc2C(=O)NCCc2ccc(OC)cc2)cc1	none
COc1ccc(C(=O)N[C@H](C(=O)NCCCn2nc(C)cc2C)C(C)C)cc1	none
O=C(CC(c1ccccc1)c1ccccc1O)NCCc1ccccc1 (stereo unspecified)	IL-1B inflam inh -51
CCCc1nc(Cl)c(C#N)c2c1CCCC2	none
Nc1ccccc1-n1cccc1	none
O=C(Nc1ccccc1)C(c1ccccc1)C1CCCC1 (stereo unspecified)	TGFb SMAD3 inh inconclusive, IL-1B inflam inh -91
O=C(NCCc1ccccc1)C1CCN(S(=O)(=O)N2CCCCCC2)CC1	none
CSc1nn(Cc2ccc(Br)cc2)c(N(C(C)=O)C(C)=O)c1S(=O)(=O)c1ccccc1	TGFb SMAD3 inh inconclusive, HepG2 tox 11µM (no result: IL-1B inflam inh, Giardia killer, HT1080 IDH1KD tx, HT1080NT lethal)
CCCC(NCC(O)COc1ccc(-c2ccccc2)cc1)c1ccccc1 (stereo unspecified)	TGFb SMAD3 inh inconclusive, IL-1B inflam inh -76.8, HT1080 IDH1KD tx 13µM
O=C(NCC1CC1)c1ccc(Oc2cc(Cl)cc(Cl)c2)o1	none
